# According to paper PMC4336329 (PLoS ONE, 2015):
# The whole screen tested about 310,000 compounds, of which about 14,000 (4.5%) showed an effect of 50% or more. Effects have a minus sign here. The sample holds strong results, similar compounds and a random draw of the others, so the mix is not that of the screen.
# Target: human ether-à-go-go-related gene (hERG) potassium channel (human, UniProt Q12809)
# Test: primary screen, population patch clamp on CHO cells stably expressing hERG; higher = less effect of the substance
# 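Note: peak tail current of the secondary pulse compared with the same well before compound.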
# Chain of human ether-à-go-go-related gene (hERG) potassium channel (Q12809 whole entry, looked up): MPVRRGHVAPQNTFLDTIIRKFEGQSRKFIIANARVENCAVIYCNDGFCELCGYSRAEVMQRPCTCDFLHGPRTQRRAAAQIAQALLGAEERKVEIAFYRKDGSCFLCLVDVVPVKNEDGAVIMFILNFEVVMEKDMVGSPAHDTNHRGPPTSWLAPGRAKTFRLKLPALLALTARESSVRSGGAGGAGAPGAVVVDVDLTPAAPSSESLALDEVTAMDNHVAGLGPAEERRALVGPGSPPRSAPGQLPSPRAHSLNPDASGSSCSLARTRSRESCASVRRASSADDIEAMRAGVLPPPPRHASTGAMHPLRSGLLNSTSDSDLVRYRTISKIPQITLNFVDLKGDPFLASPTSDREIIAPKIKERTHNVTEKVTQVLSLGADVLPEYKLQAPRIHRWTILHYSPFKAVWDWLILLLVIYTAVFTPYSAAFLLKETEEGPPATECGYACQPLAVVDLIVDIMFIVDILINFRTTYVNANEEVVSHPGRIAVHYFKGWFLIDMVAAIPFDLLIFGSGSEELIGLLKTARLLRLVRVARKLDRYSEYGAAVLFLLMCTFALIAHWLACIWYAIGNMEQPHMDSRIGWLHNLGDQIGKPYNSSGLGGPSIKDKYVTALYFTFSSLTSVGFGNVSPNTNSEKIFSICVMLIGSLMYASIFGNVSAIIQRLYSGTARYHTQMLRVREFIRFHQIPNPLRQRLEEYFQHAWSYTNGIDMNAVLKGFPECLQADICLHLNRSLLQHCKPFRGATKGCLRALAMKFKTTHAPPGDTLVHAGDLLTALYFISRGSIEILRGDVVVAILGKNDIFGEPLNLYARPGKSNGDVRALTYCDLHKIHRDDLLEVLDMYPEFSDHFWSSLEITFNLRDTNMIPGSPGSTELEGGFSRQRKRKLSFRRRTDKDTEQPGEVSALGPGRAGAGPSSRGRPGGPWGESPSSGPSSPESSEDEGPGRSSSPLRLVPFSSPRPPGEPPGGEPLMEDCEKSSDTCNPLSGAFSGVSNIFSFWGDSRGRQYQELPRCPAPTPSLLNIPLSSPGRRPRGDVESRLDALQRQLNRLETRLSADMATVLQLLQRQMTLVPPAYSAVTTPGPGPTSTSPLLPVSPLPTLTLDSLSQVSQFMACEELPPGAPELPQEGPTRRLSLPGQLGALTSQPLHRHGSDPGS
row,SMILES,"hERG current change (%, negative = inhibition) at 10uM"
1,NNC(=O)CNC(c1ccccc1)c1cc(Br)ccc1NC(=O)CCN1CCOCC1 (centres unmarked),3.67%
2,Cc1cc(=O)n2nc(N3CCCC(C(=O)N4CCN(c5ccccc5)CC4)C3)sc2n1 (centres unmarked),-53.5%
3,CCNC(=S)N/N=C1\CCCCc2ccccc21,-3.93%
4,CCCCOc1ccc(C(=O)N2CCN(c3ncccn3)CC2)cc1,-9.16%
5,O=C1C=C(NCc2ccc(Cl)cc2)CC(c2ccco2)C1 (centres unmarked),-82.2%
6,CC(C)(C)OC(=O)N1CCC(c2c(C(=O)NCC3CCN(C4CCCC4)C3)cnn2-c2ccc(F)cc2)CC1 (centres unmarked),-50.5%
7,CCCSc1cc(N2CCN(C)CC2)nc(-c2ccc(OC)cc2)n1.Cl,-29.2%
8,COc1ccc(-c2nnnn2C(C)C)cc1S(=O)(=O)Nc1ccccc1,-13.9%
9,O=C(NCc1cccs1)C1CCN(S(=O)(=O)c2ccc(Cl)cc2)CC1,4.41%
10,O=C(c1ccc(OC2CCN(Cc3ccc(F)cc3)CC2)cc1)N1CCCC1,-24%
11,O=C(c1ccccc1F)N1CCN(c2ccc([N+](=O)[O-])c(NCc3cccnc3)c2)CC1,-45.5%
12,COc1nc(NCCN2CCOCC2)nc(Nc2ccccc2)n1,-50.5%
13,Cc1ccc[n+](CC(=O)Nc2cccc(Cl)c2)c1.[Cl-],18.4%
14,COCCCNC(=O)c1ccc(CS(=O)(=O)c2ccc(Br)cc2)o1,-14.3%
15,COc1ccc(C2c3c(ncn(Cc4ccco4)c3=N)Oc3ccc4ccccc4c32)cc1 (centres unmarked),-7.04%
16,O=C(N/C(=C/c1ccc(Br)cc1)C(=O)N1CCCCC1)c1ccccc1F,-40.7%
17,COc1ccc(-c2cc(=O)c3cc(OC)c(OC)cc3[nH]2)cc1,-5.83%
18,CC(=O)Nc1c(C(=O)O)oc2ccc(Cl)cc12,2.23%
19,Cc1cc(C)nc(CCNC(=O)c2cc(COc3c(F)cccc3F)on2)n1,4.72%
20,COc1ccc(NS(=O)(=O)c2cc(C)ccc2OC)cc1OC,10.5%
21,O=C(C[n+]1ccccc1)c1ccc(-c2ccccc2)cc1.[Br-],-21.4%
22,CC(=O)NC(=C(Cl)Cl)S(=O)(=O)c1ccccc1,23.9%
23,Cc1cc(C)c(C)c(S(=O)(=O)N2CCN(c3ncnc4ccccc34)CC2)c1C,-4.67%

row,SMILES,"hERG current change (%, negative = inhibition) at 10uM"
1,O=C(Nc1ccc(Cl)cc1)NC1CCCC1Cc1ccco1 (centres unmarked),-15.3%
2,O=C(c1ccc(-c2ccccc2)cc1)N1CCN(c2ccccc2F)CC1,7.96%
3,CCCCCCNS(=O)(=O)c1ccc(OC)c(OC)c1,-11%
4,Cc1ccc(S(=O)(=O)N(C)CCCC(=O)NCc2ccc3c(c2)OCO3)cc1,-23.5%
5,CCOc1cc(CN2CCN(C(=O)Cc3ccccc3)CC2)ccc1OC.O=C(O)C(=O)O,-37.6%
6,NC(=O)c1coc(-c2ccccc2)n1,12.9%
7,CCOc1cccc(-c2nn3c(-c4ccccn4)nnc3s2)c1,6.33%
8,C=CCNC(=O)NC(=O)COn1nnc2ccc(S(=O)(=O)N(C)C)cc21,5.69%
9,CCOC(=O)Cc1c(C)nc2c(-c3ccccc3OC)c(C)nn2c1C,-22.7%
10,OCC1CCCN(C(=S)NCCc2ccccc2)C1 (centres unmarked),0.885%
11,Cc1ccc(OC(=O)CCS(=O)(=O)c2ccc(C)cc2)cc1,-24.4%
12,Cl.c1cncc(CNc2ncnc3sc4c(c23)CCC4)c1,-56.2%
13,O=[N+]([O-])c1ccc(N2CCN(C(=S)NCc3ccc(Cl)cc3)CC2)cc1,-8.05%
14,COc1ccccc1N1CCN(S(=O)(=O)c2ccc(-n3cnnn3)c(C)c2)CC1,-13.7%
15,O=C(CN1CCN(C/C=C/c2ccccc2)CC1)NCc1ccccc1,-73.3%
16,CC1=C(C(=O)OCc2ccccc2)C(c2ccccc2Cl)NC(=O)N1CCCCCC(=O)O (centres unmarked),-12.4%
17,CCOc1ccc2nc(NC(=O)c3ccccn3)sc2c1,6.42%
18,Clc1ccc(OCc2nnc(SCc3nc4ccccc4[nH]3)n2Cc2ccco2)cc1,-36%
19,CC(C)(OC(=O)c1ccc(F)cc1)c1cc2ccccc2c(=O)o1,3.1%
20,O=C(Nc1nc2ccccc2n1CCN1CCCCC1)C1CCCCC1,-61.2%
21,COc1cccc(-c2noc(CCC(=O)NC3CCCC3)n2)c1,7.42%
22,Cc1ccc(OCCn2cnc3cc([N+](=O)[O-])ccc3c2=O)cc1,-8.19%
23,CCOC(=O)CC1CCCCN1Cc1nc(-c2ccc(F)c(OC)c2)oc1C (centres unmarked),-65.5%

row,SMILES,"hERG current change (%, negative = inhibition) at 10uM"
1,CCC(=NCCCN1CCOCC1)c1c(O)n(-c2ccccc2C)c(=O)[nH]c1=O,8.28%
2,CCCN(N=Nc1cccc([N+](=O)[O-])c1)c1cccc([N+](=O)[O-])c1,3.14%
3,CCn1c(CCNC(=O)c2ccc(C)cc2)nnc1SCc1ccc(Cl)c(Cl)c1,-45.7%
4,CCN1CCN(C(=O)Nc2cc(Cl)ccc2OC)CC1,2.98%
5,COc1ccc(N2CCN(C(=O)c3cc(=O)c4cc(Cl)ccc4o3)CC2)cc1,-76.3%
6,Cc1nnc(SCC(=O)c2ccc(Cl)cc2)s1,-9.82%
7,CCOc1cc(N2CCOCC2)c(OCC)cc1NC(=O)CN1C(=O)NC2(CCc3ccccc32)C1=O (centres unmarked),-44.5%
8,N#Cc1ccc(OCC(=O)N2CCN(S(=O)(=O)c3cccs3)CC2)cc1,-72.1%
9,CCN(C(=O)COc1cccnc1[N+](=O)[O-])C1CCS(=O)(=O)C1 (centres unmarked),-0.18%
10,CSc1ncc(CN2CCCC(C(=O)c3ccc(C(C)(C)C)cc3)C2)cn1 (centres unmarked),-31.9%
11,CCOC(=O)N1CCC(N2C(=O)c3ccccc3C2Nc2cc(Cl)c(OC)cc2OC)CC1 (centres unmarked),-45.5%
12,O=C(Nc1ccccc1Oc1cccnc1)C1CCCN(C/C=C/c2ccc(F)cc2)C1 (centres unmarked),-76.9%
13,COc1ccc(NC(=O)CCc2nnc3ccc(N4CCC(C)CC4)nn23)cc1,-22.9%
14,COc1ccc(C2=NOC(Cn3c(Cc4ccc(Cl)cc4)nc4c3c(=O)n(C)c(=O)n4C)C2)cc1 (centres unmarked),-22.1%
15,COc1cc(S(=O)(=O)N2CCCCC2)ccc1NC(=O)c1ccccc1Cl,-24.6%
16,CCOC(=O)C1(Cc2cccc(F)c2)CCN(C2CCOCC2)CC1,-63.5%
17,Cc1cccc(NC(=S)NC2CCCC2)c1,0.919%
18,Cc1cc(C(=O)Nc2ncn(Cc3ccc(F)cc3)n2)ccc1[N+](=O)[O-],-51.7%
19,O=C(CN1CCN(Cc2ccccc2Cl)CC1)N/N=C/c1ccccn1,-25.8%
20,CC(C)OCC1CO1 (centres unmarked),6.9%
21,Cc1ccc(OCCN2CCCC2)cc1.O=C(O)C(=O)O,-3.76%
22,O=C(NCC1CCCO1)NC1(C(F)(F)F)Oc2ccccc2O1 (centres unmarked),1.63%
23,CN1CCN(C(=O)C2CCN(c3ncnc4c3nc3n4CCCCC3)CC2)CC1,17.7%

row,SMILES,"hERG current change (%, negative = inhibition) at 10uM"
1,COCCn1c(Cc2ccccc2)nnc1SCC(=O)N1CCCCC1C (centres unmarked),7.49%
2,Cc1ccccc1Cn1c(=N)n(CC(O)c2ccco2)c2ccccc21.Cl (centres unmarked),-59.8%
3,Cc1ccc(Nc2cc(C)nc3ccccc23)c(C)c1,-42.8%
4,O=C(/C=C/c1ccc2c(c1)OCO2)Nc1nc(-c2ccc(F)cc2F)cs1,9.08%
5,Cc1nnc(NC(=O)c2cc(S(=O)(=O)N3CCCCC3)ccc2Cl)s1,14.6%
6,COc1ccc(NC(=O)NCCCN2CCCC2=O)cc1,4.11%
7,Cc1cccc(CSCc2ccc(C(=O)NC3CCCC3)o2)c1,-55.5%
8,Cc1ccccc1NC(=O)NCC1CCN(C(=O)OC(C)(C)C)CC1,-19.6%
9,Cc1ccc(Nc2cc(C)c3c(O)cccc3n2)cc1C.Cl,19%
10,O=C1C=C(Nc2ccc(Cl)cc2)CC(c2ccco2)C1 (centres unmarked),-1.85%
11,COc1cc(NC(=O)Nc2ccc3c(c2)OCO3)cc(OC)c1OC,31.4%
12,O=C(/C=C/c1cccc([N+](=O)[O-])c1)NCc1cccnc1,-14%
13,O=C(c1ccco1)N1CCN(C(=O)c2cc3sccc3n2Cc2ccccc2)CC1,-55.6%
14,Cc1cc2ccccc2n1CCNC(=O)C(C)(C)C,11.7%
15,CCOC(=O)N1CCc2c(sc(NC(=O)CN3CCN(C)CC3)c2C(=O)Nc2ccccc2)C1,-77.2%
16,CN(C1CCCC1)C1CCN(C(=O)CNC(=O)/C=C/c2ccc(F)cc2)CC1,-62.6%
17,c1ccc(C[C@H]2CNCCN2CC2(c3ccccc3)CC2)cc1,-14.9%
18,COC(=O)c1ccc(OC(=O)CCN2c3ccccc3Sc3ccccc32)cc1,8.91%
19,Cc1ccc(S(=O)(=O)NCC(=O)OCC(=O)c2ccc(Br)s2)cc1,-52.7%
20,Cc1ccc(Nc2c(-c3ccc(C)o3)nc3cnccn23)cc1,4.98%
21,COc1ccc(NC(=O)c2ccco2)cc1NC(=O)c1cc2ccccc2o1,3.33%
22,Cc1cccc(C(=O)N2CCCC(CCC(=O)N3CCN(c4ccccn4)CC3)C2)c1C (centres unmarked),-17.3%
23,CCCn1c(=N)c(S(=O)(=O)c2ccc(F)cc2)cc2c(=O)n3ccccc3nc21,-8.53%
